STK33 inh: human STK33 kinase inhibition; Q9BYT3; ADP-Glo luminescence, MBP substrate; inhibition, % at 12.5 µM; actives 0.44% (n = 27,000); in the data active = inhibition above about 20%
Target sequence (Q9BYT3 whole entry, looked up): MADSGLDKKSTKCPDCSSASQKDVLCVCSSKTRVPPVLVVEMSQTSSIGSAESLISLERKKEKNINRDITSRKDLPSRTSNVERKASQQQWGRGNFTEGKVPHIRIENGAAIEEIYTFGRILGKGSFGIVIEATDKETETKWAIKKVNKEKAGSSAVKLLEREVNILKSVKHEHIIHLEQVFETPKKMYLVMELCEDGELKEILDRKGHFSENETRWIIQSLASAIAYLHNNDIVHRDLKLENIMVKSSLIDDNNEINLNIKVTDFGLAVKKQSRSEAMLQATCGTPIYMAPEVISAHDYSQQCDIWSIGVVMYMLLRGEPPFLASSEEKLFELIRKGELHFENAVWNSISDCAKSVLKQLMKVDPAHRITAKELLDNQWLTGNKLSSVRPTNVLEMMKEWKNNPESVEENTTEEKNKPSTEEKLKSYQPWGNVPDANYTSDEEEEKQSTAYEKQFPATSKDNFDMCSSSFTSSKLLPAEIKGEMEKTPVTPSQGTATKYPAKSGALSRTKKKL
ID4 binder: binds human ID4 protein on microarray. actives 1.2% (n = 31,000). small molecule microarray, Flag-ID4 binding, fluorescence F/B. P47928. calls only; call rule not given here;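 also: a binder raises fluorescence above local background on the spot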
Large screens that a line does not name were inactive. In the library only some 1.3% were active in any assay of this set; here they are far more common.

COc1ccc(CN2CCN(CCO)CC2)c(OC)c1C	none
C[C@@H]1O[C@@H](OC2CCC3(C)C4CCC5(C)C(C6=CC(=O)OC6)CCC5(O)C4CC[C@H]3C2)[C@H](O)[C@H](O)[C@H]1O (stereo partly drawn)	none
C[C@@H]1O[C@@H](O[C@H]2[C@H](O)[C@@H](O)[C@H](O[C@@H]3C=C4CC[C@@H]5C(CC[C@]6(C)[C@@H](c7ccc(=O)oc7)CC[C@]56O)[C@@]4(C)CC3)O[C@@H]2CO)[C@H](O)[C@H](O)[C@H]1O (stereo partly drawn)	none (no result: ID4 binder)
Cc1ccc2c(c1)-c1cc(C)nn1C(c1cccnc1)N2 (stereo not drawn)	none (no result: STK33 inh)
CC[C@@H]1/C=C\C=C\C[C@H](C)C(O)[C@](C)(O)C(=O)[C@H](C)C(O)[C@H](C)C(=O)[C@H](C)[C@@H](O)[C@H](C)/C=C/C(=O)O[C@H]2[C@@H](C)[C@@H](CC1)O[C@@]1(CC[C@@H](C)[C@@H](C[C@H](C)O)O1)[C@@H]2C (stereo partly drawn)	none (no result: ID4 binder)
COc1ccc2c(c1)/C(=C/c1cnc[nH]1)C(=O)N2	STK33 inh 79
CCOC(=O)[C@@H]1[C@@H]2NC(=O)N(C)[C@@]1(COCc1ccc(OC)cc1)Oc1ccccc12	none (no result: STK33 inh)
c1ccc2c(c1)cc1ccc3cccc4ccc2c1c34	none
COC(=O)[C@@]1(O)C[C@@H]2O[C@@]1(C)n1c3ccccc3c3c4c(c5c6ccccc6n2c5c31)C(=O)NC4	STK33 inh 108 (no result: ID4 binder)
O=C1c2ccccc2-c2cccc3cccc1c23	STK33 inh 76
C/C1=C/C(=O)O[C@@H]2C[C@@H](CC[C@H](C)/C=C\CC1)O[C@@](O)([C@@H]1CSC(=O)N1)C2	none (no result: ID4 binder)
O=C(N[C@H]1CN2CCC1CC2)c1ccc(Cl)cc1	ID4 binder active (no result: STK33 inh)
Cc1cc(O)cc2oc(=O)c3c(O)cc(O)cc3c12	STK33 inh 74
CN1C(=O)COc2c(C(=O)NC3CN4CCC3CC4)cc(Cl)cc21 (stereo not drawn)	none
CC1CCC/C=C/C2CC(O)CC2C(O)/C=C\C(=O)O1 (stereo not drawn)	none (no result: STK33 inh)
C=C1[C@@H](C)[C@H]2[C@H](Cc3ccccc3)NC(=O)[C@]23[C@H](OC(C)=O)C=C[C@](C)(O)C(=O)[C@@H](C)C/C=C/[C@H]3[C@@H]1O	none (no result: ID4 binder)
N#C/C(=C\c1ccc(O)cc1)C(=O)O	STK33 inh 27 (no result: ID4 binder)
N#CC(C#N)=Cc1ccc(O)c(O)c1	none

Screening results: PubChem, Broad Institute
